Laboratory results from PubChem BioAssay AID493162 (ICCB-Longwood Screening Facility, Harvard Medical School, 2011).
Screen size: about 46,000 compounds; about 430 (0.93%) were called active. No stated cut-off is given here; in the data, active means normalized absorbance mostly below about 85% (no sharp cut-off); inactive means mostly above about 86%. This excerpt belongs to a sample that is enriched for actives.

These molecules were tested on Vaccinia virus DNA polymerase (E9) processive complex (assay: vaccinia E9 polymerase processive synthesis inhibitors, primary screen, biochemical, absorbance (AID 493162)). Conditions: in vitro processive DNA synthesis, absorbance read-out; active compounds read low; concentration not given here.
For CC(O)CNC(=O)c1sc2ccccc2c1Cl (stereo unspecified), the normalized absorbance was 95.9% (inactive).
For Cc1ccc2nc(C)c3c(c2c1)N(c1ccccc1)CC3, the normalized absorbance was 61.5% (active).
With COc1cccc2c(=O)n(CC(=O)NCc3ccccc3)ccc12 the normalized absorbance was 90% (inactive).
In the case of COc1ccc(C(=O)CSC2=C(C#N)C(c3cccs3)CC(=O)N2)cc1 (stereo unspecified), the normalized absorbance is reported as 101% (inactive).
In the case of N#Cc1ccccc1NC(=O)CSc1ccccc1, the normalized absorbance is reported as 105% (inactive).
CCOC(=O)Cc1nc(N)ncc1C(=O)OCC was tested, and the normalized absorbance was 101% (inactive).
In the case of CC(=O)n1c2ccccc2c2nc(C)sc21, the normalized absorbance is reported as 45.9% (active).
Cc1c(CNCCC2=CCCCC2)c(C(=O)O)c(C)n1Cc1cccc(Cl)c1 was tested, and the normalized absorbance was 92% (inactive).
With COC(=O)c1c(NC(=O)c2ccc(OC)cc2)sc2c1CCN(C(C)C)C2 the normalized absorbance was 56.5% (active).
For O=C(NCCN1CCCc2ccccc21)c1cc(-c2cccs2)nc2ccccc12, the normalized absorbance was 96.3% (inactive).
In the case of Cc1cc2cc(CNS(=O)(=O)N(C)C)ccc2n1C, the normalized absorbance is reported as 101% (inactive).
For O=C1CN(C(=O)CCC(=O)c2ccc(F)cc2)c2ccccc2N1, the normalized absorbance was 101% (inactive).
For CN(C)c1nc(NCc2ccccc2)nc(Nc2ccc(OC(F)(F)F)cc2)n1, the normalized absorbance was 100% (inactive).
In the case of O=C(Nc1ccc(-c2nc3ccccc3o2)cc1)c1ccc(Oc2ccccc2)cc1, the normalized absorbance is reported as 100% (inactive).
In the case of CCCNS(=O)(=O)c1ccc2c(c1)oc(=O)n2CC(=O)OCC, the normalized absorbance is reported as 99.1% (inactive).
O=C(NCc1cccnc1)c1cc(-c2ccccn2)nc2ccccc12 was tested, and the normalized absorbance was 102% (inactive).
With Cc1nc(N2CC(C)OC(C)C2)c2c3c(sc2n1)CCC3 (stereo unspecified) the normalized absorbance was 100% (inactive).
Cc1ccc2nc(Cl)c3cc(C(=O)NCCN4CCN(C)CC4)sc3c2c1 was tested, and the normalized absorbance was 22.8% (active).
With COC(=O)c1c(NC(NC(C)=O)(C(F)(F)F)C(F)(F)F)sc2c1CCN(C)C2 the normalized absorbance was 99.8% (inactive).
For Clc1ccc2oc(-c3ccccc3)c/c(=N\c3nccs3)c2c1, the normalized absorbance was 99.8% (inactive).
With CCNCC1Cc2ccccc2O1 (stereo unspecified) the normalized absorbance was 110% (inactive).
COc1cccc2c1C(=O)C1C(O)=C3C(=C(O)C1C2=O)C[C@@](O)(C(=O)CO)C[C@@H]3OC1CC(N)C(O)C(C)O1 (stereo partly specified) was tested, and the normalized absorbance was 7.8% (active).
O=P(O)(CN1CCCCCC1)C1Cc2ccccc2C1 was tested, and the normalized absorbance was 84.6% (inactive).
With CS(=O)(=O)N1CCN=C1SCc1cccnc1 the normalized absorbance was 66.5% (active).
O=C(NCCCN1CCOCC1)c1cc2c(s1)CCC2 was tested, and the normalized absorbance was 82.2% (inactive).
With C[N+](C)(C)CCOC(=O)c1ccccc1 the normalized absorbance was 99.6% (inactive).
Cc1cc(-c2cn(/N=C/c3ccc(Cl)cc3Cl)c(N)n2)c(C)s1 was tested, and the normalized absorbance was 97.6% (inactive).
In the case of CC(=O)Nc1sc(C)nc1-c1ccccc1, the normalized absorbance is reported as 99.1% (inactive).
In the case of Cc1nnc(SCC(=O)O)[nH]c1=O, the normalized absorbance is reported as 96.1% (inactive).
S=c1cc(-c2ccccc2)oc(-c2ccccc2)c1 was tested, and the normalized absorbance was 99.9% (inactive).
With ClCc1csc(-c2ccccc2)n1 the normalized absorbance was 96.4% (inactive).
With Nc1ccc(-c2nc3ccccc3[nH]2)c(N)c1 the normalized absorbance was 99.3% (inactive).
Cc1ccccc1NC1=NC2(CCCCC2)N=C(N)N1 was tested, and the normalized absorbance was 100% (inactive).
With COc1ccc(NC(=O)C(C)n2cccc2)cc1 (stereo unspecified) the normalized absorbance was 102% (inactive).
With Fc1ccc(CNCc2ccccn2)cc1 the normalized absorbance was 105% (inactive).
In the case of COc1cc2c3c(c1OC)C1(C=CC(=O)C=C1)CC3[N+](C)(C)CC2 (stereo unspecified), the normalized absorbance is reported as 75.6% (inactive).
CC(NC(=O)Nc1ccc2c(c1)N(C)C(=O)c1ccccc1S2)c1ccccc1 (stereo unspecified) was tested, and the normalized absorbance was 110% (inactive).
With Cc1ccc(NCC(O)c2ccc(Cl)cc2)cc1 (stereo unspecified) the normalized absorbance was 102% (inactive).
For O=C1c2ccccc2-c2nn(CC(=O)N3CCOCC3)c3cccc1c23, the normalized absorbance was 92.9% (inactive).
Cc1ccc2c(Cl)c(C(=O)N(Cc3cccs3)C3CCS(=O)(=O)C3)sc2c1 (stereo unspecified) was tested, and the normalized absorbance was 100% (inactive).
For COc1ccc(-c2nc(NCC3CCCO3)c3ccccc3n2)cc1 (stereo unspecified), the normalized absorbance was 66.4% (active).
COc1ccc2nc(C(=O)N3CCN(C)CC3)sc2c1 was tested, and the normalized absorbance was 85.1% (inactive).
With Cc1ccc(S(=O)(=O)N2CCCC(C(=O)N(C)c3ccccc3)C2)cc1 (stereo unspecified) the normalized absorbance was 101% (inactive).
For C=CCN1C(=O)/C(=C/c2ccc3c(c2)n(C)c(=O)n3C)C(=O)NC1=S, the normalized absorbance was 100% (inactive).
For O=C(COC(=O)c1ccc2ccccc2n1)Nc1ccc(Cl)c(C(F)(F)F)c1, the normalized absorbance was 100% (inactive).
For COc1ccc(C2=NS(=O)(=O)N(C)C(C(=O)N(C)Cc3ccccc3)=C2)cc1, the normalized absorbance was 86.6% (inactive).
Brc1ccccc1C1OCC2(CO1)COC(c1ccccc1Br)OC2 (stereo unspecified) was tested, and the normalized absorbance was 100% (inactive).
In the case of COC(=O)c1ccc(Cn2nc(C)c(Cl)c2C)cc1, the normalized absorbance is reported as 92.4% (inactive).
For COc1ccc(C2CC(=O)n3nc(-c4ccccc4)nc3S2)cc1OC (stereo unspecified), the normalized absorbance was 100% (inactive).
With O=C(O)CC(c1ccccc1)c1cc(Cl)ccc1O (stereo unspecified) the normalized absorbance was 73.5% (active).
In the case of CCOc1ccc(OCC)c(NC(=O)CCS(=O)(=O)c2ccc(C)cc2)c1, the normalized absorbance is reported as 91.4% (inactive).
In the case of Cc1ccc(C)n1-c1nn(S(C)(=O)=O)c2cccc(F)c12, the normalized absorbance is reported as 92.7% (inactive).
With Cc1ccc(-c2cn3nc(N4CCC(C(=O)NCCCN5CCCCC5)CC4)sc3n2)cc1 the normalized absorbance was 104% (inactive).
In the case of CCC(=O)Oc1ccc(Br)cc1/C=C1\Sc2ccccc2C1=O, the normalized absorbance is reported as 99.9% (inactive).
Cn1nnnc1SCC(=O)Nc1nccs1 was tested, and the normalized absorbance was 104% (inactive).
In the case of CCOc1cc(/C=C2\SC(=S)N(C(C)C(=O)O)C2=O)ccc1O (stereo unspecified), the normalized absorbance is reported as 99% (inactive).
In the case of C=CCSc1nc(N)cc(=O)[nH]1, the normalized absorbance is reported as 101% (inactive).
Cn1c(NCc2ccccc2)nc2ccccc21 was tested, and the normalized absorbance was 101% (inactive).
In the case of O=c1[nH]c(=S)[nH]cc1S(=O)(=O)c1ccc(F)cc1, the normalized absorbance is reported as 99.5% (inactive).
With Cc1cc(C(=O)OCC(=O)N2CCc3ccccc3C2)c(C)o1 the normalized absorbance was 103% (inactive).
In the case of O=C(Nc1nc(-c2ccc(Cl)s2)cs1)C1=COCCO1, the normalized absorbance is reported as 98.9% (inactive).
With C=CCN(C(=O)c1cccc2c1SCCC2=O)c1ccccc1 the normalized absorbance was 113% (inactive).
With COc1ccc(NS(=O)(=O)c2ccc(Oc3c(C#N)cccc3C#N)cc2)cc1 the normalized absorbance was 104% (inactive).
With NC(=O)C(Cc1ccccc1)NC(=O)C12CC3CC(CC(C3)C1)C2 (stereo unspecified) the normalized absorbance was 72.6% (inactive).
In the case of CCN1C(=O)/C(=C/C=C/c2ccco2)C(=O)NC1=S, the normalized absorbance is reported as 64.7% (active).
With CC(C)CNS(=O)(=O)C1CCS(=O)(=O)C1 (stereo unspecified) the normalized absorbance was 102% (inactive).
